Screens (PubChem)
nsP2pro inh – CHIKV nsP2 protease inhibition, primary qHTS; Potency, µM (top dose mostly 24.9 µM), most hits filed as inhibitors; actives 1.1% (n = 31,000); FRET peptide cleavage, nsP2pro, fluorescence 1 h; AID 1964107; also: nearly all actives have a fitted effect of over 60% in size
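Purified recombinant nsP2pro (150 nM final) in 10 mM Tris-HCl pH 8.0 with 0.01% Tween 20 was preincubated 15 min at room temperature with compound (7 concentrations, up to 25 uM). FRET peptide 2 substrate (2.5 uM final) was then added; fluorescence was read after 1 h.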
nsP2 cell sec – cell-based CHIKV nsP2 protease inhibition, secondary; shares compounds with nsP2pro inh; cell-based CHIKV nsP2 protease reporter assay; Potency, µM (titrated, usually from 51.1 µM), hits mostly inhibitors; actives 10% (n = 450); also: nearly all actives have a fitted effect of over 70% in size
NSP2 full ctr – full-length CHIKV NSP2 protease inhibition, selectivity. shares compounds with nsP2pro inh. actives 39% (n = 410). Potency, µM (highest dose often 50.7 µM), hits mostly inhibitors. Full-length CHIKV NSP2 protease enzymatic counterscreen; also: nearly all actives have a fitted effect of over 65% in size
Furin counter – selectivity counter-screen for CHIKV nsP2 protease inhibitors: human furin; shares compounds with nsP2pro inh; Recombinant human furin enzymatic counterscreen, fluorogenic substrate; AID 1964102; actives 6% (n = 410); Potency, µM (top dose mostly 50.6 µM), actives largely listed as inhibitors
Target sequence (P09958 whole entry, looked up): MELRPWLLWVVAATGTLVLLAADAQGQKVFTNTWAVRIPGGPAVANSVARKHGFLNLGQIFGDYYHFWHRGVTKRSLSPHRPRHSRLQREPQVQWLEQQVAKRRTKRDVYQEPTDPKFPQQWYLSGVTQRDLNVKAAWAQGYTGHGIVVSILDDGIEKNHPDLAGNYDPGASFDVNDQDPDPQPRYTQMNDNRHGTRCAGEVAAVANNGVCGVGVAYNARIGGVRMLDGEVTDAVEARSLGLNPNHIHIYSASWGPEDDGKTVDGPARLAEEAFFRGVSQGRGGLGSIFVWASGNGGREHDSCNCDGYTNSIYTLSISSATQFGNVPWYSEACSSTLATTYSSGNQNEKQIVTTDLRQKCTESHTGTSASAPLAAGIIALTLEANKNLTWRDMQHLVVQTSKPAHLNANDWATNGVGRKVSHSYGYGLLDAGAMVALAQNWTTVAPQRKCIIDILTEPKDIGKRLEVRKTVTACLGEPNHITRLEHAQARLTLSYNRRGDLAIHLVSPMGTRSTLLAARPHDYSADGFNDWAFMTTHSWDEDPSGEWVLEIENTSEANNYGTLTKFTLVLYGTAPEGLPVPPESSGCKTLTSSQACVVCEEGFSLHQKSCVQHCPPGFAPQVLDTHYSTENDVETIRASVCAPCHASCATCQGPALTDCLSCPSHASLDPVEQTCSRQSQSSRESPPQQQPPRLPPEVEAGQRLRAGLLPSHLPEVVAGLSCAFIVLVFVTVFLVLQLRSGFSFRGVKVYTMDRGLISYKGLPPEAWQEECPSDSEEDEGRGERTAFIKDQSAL
nsP2 NS23 pep – blocks CHIKV nsP2 protease cleavage of endogenous NS2/3 peptide. shares compounds with nsP2pro inh. Purified CHIKV nsP2 protease, endogenous NS2/3 peptide cleavage. Potency, µM (top dose mostly 51 µM), actives largely listed as inhibitors. actives 34% (n = 410). AID 1964103; also: nearly all actives have a fitted effect of over 55% in size
Papain cs – selectivity counter-screen for CHIKV nsP2 protease inhibitors: papain; shares compounds with nsP2pro inh; actives 5% (n = 410); AID 1964104; Potency, µM (series often up to 51 µM), actives largely listed as inhibitors; purified papain protease activity, enzymatic inhibition
nsP2pro conf qHTS – CHIKV nsP2 protease inhibition, confirmatory qHTS. shares compounds with nsP2pro inh. CHIKV nsP2 protease enzymatic activity, qHTS. Potency, µM (doses to about 25.5 µM), most hits filed as inhibitors. actives 43% (n = 410); also: nearly all actives have a fitted effect of over 75% in size
HCV NS3 4A cs – selectivity counter-screen for CHIKV nsP2 protease inhibitors: HCV NS3/4A. shares compounds with nsP2pro inh. HCV NS3/4A protease biochemical counterscreen. Potency, µM (titrated, usually from 50.9 µM), usual class: inhibitors. actives 20% (n = 410). AID 1964106; also: nearly all actives have a fitted effect of over 55% in size
Large screens that a line does not name were inactive (follow-up assays come after a bar, where shown). The full list was thinned out, with hits kept by preference. Calls follow the shape of the full dose curve.

FC(F)(F)c1ccccc1-c1nc(NCC23CC4CC(CC(C4)C2)C3)c2ccccc2n1	none
COc1ccc(OC)c(N2C(=O)C(Cl)=C(N3CCCCC3)C2=O)c1	nsP2pro inh inconclusive | nsP2 cell sec inactive | NSP2 full ctr 16µM | Furin counter inactive | nsP2 NS23 pep inconclusive | Papain cs inactive | nsP2pro conf qHTS 7.1µM | HCV NS3 4A cs inactive
O=C(Cc1cccc(Cl)c1)N1CC(c2nc(Cc3ccccc3)no2)C1	none
Nc1nc(Nc2ccc3c(c2)CC[C@@H](N2CCCC2)CC3)nn1-c1cc2c(nn1)-c1ccccc1CCC2	none
O=C(Nc1ccccc1F)N1CC2CCC(C1)N2Cc1ccc(-c2cc(F)cc(F)c2)cc1	none
O=C(Nc1ccc(N2CCOCC2)c(Cl)c1)c1ccc(Br)o1	nsP2pro inh inconclusive | nsP2 cell sec 18.3µM | NSP2 full ctr inactive | Furin counter inactive | nsP2 NS23 pep inactive | Papain cs inactive | nsP2pro conf qHTS inactive | HCV NS3 4A cs inactive
CCCCCC(O)/C=C/[C@@H]1C(CCCCCCC(=O)O)C(=O)C[C@@H]1O (stereo partly specified)	none
C=C(C(=O)O[C@H]1C/C(C)=C/CC/C(CO)=C/[C@H]2OC(=O)C(=C)[C@H]12)C(O)CO (stereo partly specified)	nsP2pro inh 5.4µM | nsP2 cell sec inconclusive | NSP2 full ctr 10µM | Furin counter inactive | nsP2 NS23 pep inconclusive | Papain cs inactive | nsP2pro conf qHTS 4.4µM | HCV NS3 4A cs inactive
CO/N=C(\C(=O)N[C@@H]1C(=O)N2C(C(=O)O)=C(CSc3cnns3)CS[C@H]12)c1csc(N)n1	none
COc1ccc2ccccc2c1CN(C)CC(=O)Nc1ccc(N2CCOCC2)cc1	none
O=C(Nc1ccc2[nH]c(=O)oc2c1)C(=O)N1CCC(Cc2ccc(F)cc2)CC1	none
Nc1cc(-c2nc(Nc3ccc(F)c(F)c3)c3ccccc3n2)ccn1	none
CCOC(=O)NNc1nncc2ccccc12	none
COc1ccc(C(=O)N2CCN(c3ccc4c(c3)CCC(=O)N4)CC2)cc1OC	none
CCC(C)C(NC(=O)C(Cc1ccc(O)cc1)NC(=O)C(NC(=O)C(CCCN=C(N)N)NC(=O)C(N)CC(=O)O)C(C)C)C(=O)NC(Cc1cnc[nH]1)C(=O)N1CCCC1C(=O)O (stereo unspecified)	none
O=S(=O)(Nc1ccccc1)c1ccc(NCc2ccc(Br)cc2O)cc1	none
Cc1ccc([N+](=O)[O-])[c]2c1[O][Hg]2	nsP2pro inh 1.6µM | nsP2 cell sec 1.4µM | NSP2 full ctr inconclusive | Furin counter 1.3µM | nsP2 NS23 pep 5.8µM | Papain cs inactive | nsP2pro conf qHTS 0.71µM | HCV NS3 4A cs 0.26µM
N#Cc1ccc(N2N=C3c4ccc(C(=O)O)cc4CC[C@@H]3[C@@H]2C2CCCC2)cc1Cl	none
Cc1cn([C@@H]2O[C@H](CO)[C@@H](O)[C@H]2O)c(=O)nc1N	none
C=C1[C@@H]2CC[C@@]3(C)[C@H](c4ccoc4)OC(=O)C[C@]13O[C@H]1CC(=O)C(C)(C)[C@H](C(OC(C)=O)C(=O)OC)[C@]12C (stereo partly specified)	none
O=C(CSc1oc(-c2ccccc2)nc1S(=O)(=O)c1ccccc1)c1ccccc1	none
Cc1coc2c1C(=O)C(=O)c1c-2ccc2c(C)cccc12	nsP2pro inh inconclusive | nsP2 cell sec inactive | NSP2 full ctr inconclusive | Furin counter inactive | nsP2 NS23 pep inconclusive | Papain cs inconclusive | nsP2pro conf qHTS inconclusive | HCV NS3 4A cs inactive
